# aSyn UTR act: Activators working through SNCA 5'UTR binding (MLPCN) | alpha-synuclein 5'UTR reporter, activators screen | activity score, % (tested at 7.5 µM), hits read low | 300,000 tested, 7.1% active | AID 1814; in the data active = activity score below about -60%
# * marks the source's active call; other numbers are inactive results. These entries were drawn from the full list.
SMILES,aSyn UTR act
CC(C)c1nnc(NC(=O)c2nc(S(=O)(=O)Cc3ccccc3)ncc2Cl)s1,-81*
COC(=O)CCS(=O)(=O)c1nc(-c2ccccc2)cc(C(F)(F)F)n1,-73*
CC1=C([N+](=O)[O-])C(c2cccc(Br)c2)C2=C(N1)c1ccccc1C2=O (centres undefined),90
COc1cc(CNc2ccc3[nH]c(=O)[nH]c3c2)ccc1OCc1cccc(C)c1,-84*
C/C(=N/NC(=O)c1ccccn1)c1ccc(O)cc1,-90*
C/C(=N\NC(=O)c1ccccc1)c1ccc(C)c([N+](=O)[O-])c1,-109*
CCOC(=O)c1cnc(SCC(=O)c2ccccc2)nc1N,-141*
Cc1ccc(C(=O)N/N=C/c2c(O)ccc3ccccc23)cn1,62
COc1cc2[nH]c3ccccc3c2cc1C,-65*
O=C(Nc1cccc(Br)c1)c1ccn[nH]1,-102*
Cc1cc(CNC(=O)c2cc(COc3ccc(F)c(F)c3)on2)nn1C,-124*
Cc1c(C(=O)Nc2cccc3cccnc23)oc2ccccc12,-118*
CCCN=Cc1sc2ccc(OCC)cc2c1O,-126*
COc1ccc(Nc2nc(CC(C)=O)ns2)cc1,-109*
COc1ccc(NC(=O)c2cc3ccccc3o2)cc1OC,-150*
CCOc1cccc(C(=O)NC2=NCCS2)c1,-104*
Cc1ccc(NC(=S)NC2CCCCC2)cc1S(=O)(=O)N(C)C,-65*
Cc1[nH]c2ccccc2c1/C=N/Nc1ccccn1,-100*
c1ccc(-n2ncc3c2ncn2nc(-c4ccco4)nc32)cc1,-131*
CC(C)n1cnc2cc(NCc3ccco3)ccc21,-109*
Fc1c(F)c(F)c(N/N=C/c2c[nH]c3ccccc23)c(F)c1F,-103*
Cc1cc(C)nc(SCc2csc(-c3ccccc3)n2)n1,-91*
CCOC(=O)c1sc(NC(=O)c2ccc(Cl)s2)cc1C,-196*
c1ccc2nc3c(nc2c1)[nH]c1ccccc13,-171*
Cc1ccc2nc(-c3ccccc3O)c(Nc3ccc4c(c3)OCCO4)n2c1,-65*
SMILES,aSyn UTR act
CCN(CC)S(=O)(=O)c1cccc(NC(=O)c2cc3ccccc3o2)c1,-126*
Cc1ccsc1/C=N/NC(=O)c1ccccn1,-151*
C=C[C@@]1(C)CC(=O)[C@]2(O)[C@@]3(C)[C@@H](O)CCC(C)(C)[C@@H]3[C@H](O)[C@H](OC(C)=O)[C@@]2(C)O1,72
CN(C)c1cccc(C(=O)NCC(c2ccco2)N(C)C)c1 (centres undefined),-75*
CN(CCC#N)C(=O)CSc1ncnc2sc(-c3ccccc3)cc12,-106*
O=C(c1cccc(COc2ccc(Cl)cc2Cl)c1)N1CCN(c2ccccn2)CC1,-164*
Cc1cccc(NC(=O)c2cc3ccccc3c(=O)o2)n1,-191*
O=C(CSc1nnc(SCc2ccccc2Cl)s1)N/N=C/c1c[nH]c2ccccc12,-94*
COc1ccc(-c2cc(C(=O)N3CCN(c4ccccn4)CC3)c3ccccc3n2)cc1,-140*
CC(C)c1ccc(OCc2ccc(C(=O)O)o2)cc1,-94*
Cc1ccc2ccc3ccc(C)nc3c2n1,72
Oc1ccc(-c2csc(NCc3ccco3)n2)cc1,-177*
COc1ccc(-c2nc(C#N)c(NC(C)C)o2)cc1,-68*
O=C(Nc1ccccc1C(F)(F)F)c1cc2ncc(CCCl)cn2n1,-81*
CC(C)CC(=O)Nc1ccc2oc(-c3ccncc3)nc2c1,-74*
CCC1CCc2c(sc(NC(=O)c3cccnc3)c2C(N)=O)C1 (centres undefined),-99*
Cc1ccc2oc(-c3ccc(C)c(NC(=S)NC(=O)c4cccs4)c3)nc2c1,-193*
Cc1ccc(S(=O)(=O)Nc2nc3ccccc3nc2NCc2ccco2)cc1,-180*
COc1ccccc1Nc1ncc(-c2cccs2)s1,-177*
CC(C)c1cc(C(F)(F)F)n2nc(C(=O)Nc3ccc4c(c3)OCO4)cc2n1,-83*
c1ccc(-c2cnc(-c3ccccc3)nc2)cc1,-66*
Nc1cccn2c(-c3ccc(Cl)c(Cl)c3)cnc12,-183*
CCCCSc1ccc2nc(-c3ccc(C#N)cc3)cn2c1,-128*
O=C(CCc1nnc(-c2ccccc2)o1)NC1CCCCC1,-66*
Cc1ccsc1C(=O)OCc1csc(-c2ccccc2)n1,-99*
SMILES,aSyn UTR act
CC(C)c1ccc(OCc2nc(-c3ccccn3)no2)c(Br)c1,-67*
N/C(=N\OC(=O)COc1ccc2ccccc2c1Br)c1ccncc1,-92*
N#C/C(=C\c1cccnc1)c1nc2ccccc2[nH]1,-86*
CCOc1ccc(N(CC(=O)NCc2ccccc2OC)S(C)(=O)=O)cc1,-90*
Cc1ccccc1Oc1ccc(Oc2ccccc2C)nn1,-136*
CCOc1cc2nc3c4ccccc4n(C)c3nc2cc1OCC,-62*
O=C(/C=C/Nc1ccccc1C(F)(F)F)c1ccco1,-321*
Cc1ccc(-c2nc3ccccc3s2)cc1NC(=S)NC(=O)c1cccc2ccccc12,-97*
Cc1c(C(=O)Oc2cccc3ccccc23)cnn1-c1ccccc1,-65*
COc1ccc(C(=O)/C=C/Nc2cccc(C)n2)cc1OC,-195*
CCOC(=O)C1(Cc2ccc(OC)cc2)CCN(C(=O)c2ccc3[nH]ccc3c2)CC1,-127*
O=C(c1cnn2c1NC(c1ccco1)CC2C(F)(F)F)N1CCN(c2cccc(Cl)c2)CC1 (centres undefined),-71*
CC(=O)c1sc(NC(=O)c2ccc(Cl)cc2)nc1C,-108*
Cc1ccccc1-c1nc2cc(NC(=O)C3CC3)ccc2o1,-150*
CC(=O)N/N=C/c1ccccc1OCCOc1cccc(C)c1,-76*
Cc1ccc(NC(=O)CCc2c(C)nn(-c3ccc(N4CCCCC4)nn3)c2C)cc1F,-85*
O=C(/C=C/Nc1cccc(C(F)(F)F)c1)c1ccco1,-174*
O=C(COc1ccc(F)cc1)Nc1nc2c(s1)CCCC2,-92*
C(=N\Nc1nc(-c2ccccc2)cs1)/c1ccco1,-351*
FC(F)Oc1ccccc1/C=N/Nc1nc2ccccc2o1,-165*
CCN(CC)C(=O)CSc1nc(N)c2c3c(sc2n1)CC(C)CC3 (centres undefined),-85*
COc1cccc(NC(=O)c2ccc3c(c2)CCN3S(C)(=O)=O)c1,-118*
CCOC(=O)c1ccc(NC(=S)N(CCN(C)C)Cc2cccs2)cc1,53
Cc1ccnc(SCC(=O)c2cccs2)n1,-95*
CC(C)c1ccc2[nH]c(O)c(N=NC(=O)c3cccc(S(=O)(=O)Nc4ccc(Cl)cc4)c3)c2c1,79
SMILES,aSyn UTR act
Cc1[nH]c2ccccc2c1/C=N/Nc1nc2ccccc2[nH]1,-228*
COc1cc(/C=C/C(=O)c2ccc3c(c2)OCCO3)cc(Br)c1OCC(=O)N(C)C,-819*
CCCOC(=O)c1ccc(-c2ccc(C=O)o2)cc1,-97*
Cc1nc(/C(N)=N/OC(=O)c2ccccc2Cl)c(C(F)(F)F)o1,-131*
O=C(OCc1ccccc1)c1cccc(-c2nnn(Cc3ccccc3)n2)c1,-91*
Cc1nc(NC(=O)c2ccccc2)sc1-c1csc(Nc2ccc(Cl)cc2)n1,-65*
O=C1NC(=S)N/C1=C\C=C\c1ccccc1,-104*
CCN1C(=O)C(=Cc2cccc(OC)c2Oc2ccc([N+](=O)[O-])cc2[N+](=O)[O-])SC1=S,80
Cc1ccc(-c2nc(-c3cccnc3)no2)cc1,-78*
Cc1ccc(C)c(N(CC(=O)Nc2ccc(-c3nc4ccc(C)cc4s3)cc2)S(C)(=O)=O)c1,-80*
Cc1ccc(-c2nc(NCC3CCCO3)sc2C)cc1 (centres undefined),-94*
COC(=O)c1c(NC(=O)c2ccccc2[N+](=O)[O-])sc2c1CC(C)(C)NC2(C)C,-70*
Cc1sc2ncnc(N/N=C/c3ccccc3O)c2c1C,106
COc1ccc(COc2ccc3ccc(=O)oc3c2)cc1,-232*

# From PubChem
